DT40 TDP1 no CPT = qHTS for Inhibitors of human tyrosyl-DNA phosphodiesterase 1 (TDP1): qHTS in cells in absence of CPT. DT40 Tdp1-/- hTDP1 cells, no CPT, ATP luminescence, 48 h. 15% of 420,000 active. Potency, µM (top dose mostly 46.2 µM), without a hit: top-dose activity change, negative = growth inhibition, actives largely listed as inhibitors; note: potency is the fitted concentration of half-maximal effect; % is set by controls: 0 for no effect and ±100 for the full control effect; nearly all actives have a fitted effect of over 55% in size
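Growth of hTDP1-complemented DT40 Tdp1-knockout cells is measured by ATP luminescence after at least 48 hr compound exposure at 37 °C, with DMSO substituting for the 20 nM CPT used in the parallel screen.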
TGFb inhibitor = TGF-b pathway inhibition | HepG2 CAGA-GFP TGF-b/SMAD3 reporter, GFP fluorescence, 18 h; TGF-beta stimulated, 500 pg/mL final | Potency, µM (titrated, usually from 46.1 µM), without a hit: at the highest dose activity, negative = inhibition, hits mostly inhibitors | 1.2% of 410,000 active | AID 588855; note: potency is the fitted concentration of half-maximal effect; % is set by controls: 0 for no effect and ±100 for the full control effect; nearly all actives have a fitted effect of over 65% in size
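Per well, imaged GFP fluorescence of HEPG2 CAGA-GFP cells gives the signal; cells get compound, then TGF-beta (500 pg/mL final), 18 h at 37 degrees C; %Activity versus -TGF-beta and +DMSO controls.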
TDP1 cell CPT = DT40-hTDP1 cell growth loss with CPT. chicken DT40 Tdp1-/-;hTDP1 cells + 20 nM CPT, ATP luminescence, 48 h. Potency, µM (titrated, usually from 46.2 µM), for inactives: top-dose activity change, negative = growth inhibition, usual class: inhibitors. 12% of 420,000 active. AID 686979; note: potency is the fitted concentration of half-maximal effect; % is set by controls: 0 for no effect and ±100 for the full control effect; nearly all actives have a fitted effect of over 55% in size
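Chicken DT40 Tdp1-/- cells complemented with human TDP1, 400 cells/well, exposed to compounds plus 20 nM camptothecin for at least 48 h at 37 C; viability read as ATP content by CellTiter-Glo luminescence.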
IL1B secr inh = inhibitors of inflammasome signaling (IL-1 beta secretion); THP-1 LPS/ATP IL-1B secretion, AlphaLISA, 16 h; hits give low values; activity change, % at 57.5 µM; 4.7% of 360,000 active; AID 743279; in the data active = activity change below about -50%; inconclusive = mostly about -30% to -49%; note: % is set by controls: 0 for no effect and ±100 for the full control effect
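Secreted IL-1B measured by AlphaLISA bead assay after 16 h compound exposure of THP-1 cells; compounds (final up to 57.5 uM) added 1 h before LPS (250 ng/mL) and ATP (1.25 mM) stimulation; lower signal means less secretion.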
TDP1 block = TDP1 (human) enzyme inhibition; Q9NUW8; recombinant TDP1, AlphaScreen DNA substrate cleavage; Potency, µM (series often up to 130 µM), without a hit: top-dose activity change, negative = inhibition, hits mostly inhibitors; 0.28% of 350,000 active; note: potency is the fitted concentration of half-maximal effect; % is set by controls: 0 for no effect and ±100 for the full control effect; nearly all actives have a fitted effect of over 40% in size
Target sequence (Q9NUW8 whole entry, looked up): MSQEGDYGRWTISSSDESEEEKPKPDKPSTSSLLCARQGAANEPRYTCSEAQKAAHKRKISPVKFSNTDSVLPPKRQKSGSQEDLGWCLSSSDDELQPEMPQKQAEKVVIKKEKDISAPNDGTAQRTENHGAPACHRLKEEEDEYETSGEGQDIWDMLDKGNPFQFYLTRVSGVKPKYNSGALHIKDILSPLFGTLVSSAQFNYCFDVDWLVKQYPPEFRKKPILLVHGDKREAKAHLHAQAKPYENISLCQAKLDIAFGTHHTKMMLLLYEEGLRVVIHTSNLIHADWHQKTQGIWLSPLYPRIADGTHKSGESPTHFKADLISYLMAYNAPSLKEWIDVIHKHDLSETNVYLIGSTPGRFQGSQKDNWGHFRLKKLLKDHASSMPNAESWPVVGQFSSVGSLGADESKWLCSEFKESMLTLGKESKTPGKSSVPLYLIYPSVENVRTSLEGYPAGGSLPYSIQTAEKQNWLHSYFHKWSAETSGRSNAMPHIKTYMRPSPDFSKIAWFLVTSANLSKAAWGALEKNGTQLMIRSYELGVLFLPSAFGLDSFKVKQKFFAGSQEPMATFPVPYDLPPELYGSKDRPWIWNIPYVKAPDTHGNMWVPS
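Recombinant human Tdp1 (E. coli-expressed, 1 nM final) preincubated with compounds 15 min at room temperature, then 5'-biotin/3'-phosphotyrosine-FITC DNA substrate (15 nM final) added for 5 min. AlphaScreen beads (10 ug/ml final) added 10 min; cleavage lowers signal.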
HepG2 viability = HepG2 cytotoxicity, counter-screen for TGF-b inhibitors | Potency, µM (doses to about 46.1 µM), for the others: at the top dose activity change, negative = cytotoxicity, hits mostly cytotoxic | 0.76% of 410,000 active | HepG2 CAGA-GFP viability, ATP luminescence, 18 h | AID 588856; note: potency is the fitted concentration of half-maximal effect
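CellTiter-Glo luminescence gave cytotoxicity after 18 hours at 37 degrees C. The cells were HepG2 CAGA-GFP in 1% FBS DMEM, stimulated with 500 pg/mL TGF-beta after compound addition. %Activity was normalised to no-cell wells (complete cell-killing) and DMSO (no toxicity), and curves were fitted and classified.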
* marks the source's active call; other numbers are inactive results; ? = inconclusive; . = no result shown; [ ] = remark or other dose. Sampled rows, rich in hits. Any-hit rate of the full collection: about 18%. Unless noted, calls come from the whole dose curve; as a rule, active = well fitted curve in the direction sought with a large enough effect; inconclusive = small, poorly fitted or top-dose-only effect, or another doubt; inactive = no such curve, though single readings can be large; an effect the other way counts as inactive or inconclusive.

SMILES	DT40 TDP1 no CPT	TGFb inhibitor	TDP1 cell CPT	IL1B secr inh	TDP1 block	HepG2 viability
COc1cc(NC(=O)C/C(C)=N/NC(=O)C(OC)c2ccccc2)c(OC)cc1Cl (stereo not drawn)	-1%	1%	-5%	-21	4%	0%
COc1ccc(C2=NN(C(=O)CN3CCCCC3)C(c3ccc(C)cc3)C2)cc1 (stereo not drawn)	?	4%	?	-87*	-11%	2%
Cc1ccc(CNC(=O)Cc2csc(Nc3nc(=S)[nH]c4ccccc34)n2)cc1	.	.	.	.	2%	.
CS(=O)(=O)N(Cc1ccccc1)c1ccc(C(=O)N2CCN(c3cccc(Cl)c3)CC2)cc1	14µM*	-11%	11µM*	?	-3%	-2%
COc1ccc([C@H]2C[C@@H](n3cc(C4CC4)nn3)[C@H](O)CN2CC2CCCCC2)cc1	21µM*	?	?	-55*	.	-69%
O=c1[nH]c2cc3c(cc2cc1C(c1nnnn1Cc1ccccc1)N1CCCCCC1)OCCO3 (stereo not drawn)	?	3%	16µM*	-15	7%	-21%
CCCCC1OC23CCCCC2C(C#N)(C#N)C1(C#N)C(=N)O3 (stereo not drawn)	6.5µM*	15%	6.5µM*	-102*	3%	-3%
CCCSc1nnc2n(C)c(=O)c3c4c(sc3n12)CCC4	?	-2%	?	1	6%	-28%
COc1cc(C(=O)ON=C2C(C)=CC(=O)C=C2C)cc(OC)c1OC	1%	-7%	-13%	-4	7%	-1%
CCCc1ccc(OCc2ccc(C(=O)N3CCSCC3)o2)cc1	-17%	6%	?	?	.	-8%
CCc1ccc(S(=O)(=O)c2cn(Cc3ccccc3)c3cc(N4CCCC4)c(F)cc3c2=O)cc1	?	-9%	?	.	4%	2%
O=C(Nc1ccc(S(=O)(=O)NCc2cccnc2)cc1)c1ccco1	?	-9%	?	22	6%	-24%
CCc1ccc(OC(C)C(=O)Nc2ccccc2C(=O)N2CCOCC2)cc1 (stereo not drawn)	?	-11%	-21%	0	2%	4%
Cc1cc(N)n(-c2nc(-c3cccnc3)nc3ccccc23)n1	18µM*	?	26µM*	?	6%	-48%
O=C(/C=C/c1ccc(Cl)cc1)N1CCN(c2ccccn2)CC1	?	5%	-14%	-13	3%	9%
CC(=O)NC1=CC(=O)c2nonc2C1=O	?	?	0.079µM*	.	.	-96%
COc1ccc2nc(NC(=O)CSC3=NCCS3)sc2c1	?	9%	?	-58*	2%	-1%
COc1ccc(-n2nc(C(=O)N(C)c3cc(Cl)ccc3OC)c3c4ccccc4n(C)c3c2=O)cc1	?	-12%	?	.	2%	1%
CC(OC(=O)C1CC(=O)N(Cc2ccco2)C1)C(=O)Nc1ccccc1[N+](=O)[O-] (stereo not drawn)	-5%	10%	-29%	10	2%	3%
CCNC(=O)C1(C)CCCN(C(=O)c2cc(-c3ccccc3)cs2)C1 (stereo not drawn)	?	-8%	?	13	.	-19%
CC(C)(C)n1nnnc1C(c1ccc(F)cc1)N(Cc1ccc(F)cc1)Cc1ccco1 (stereo not drawn)	?	-18%	?	-18	0%	-32%
CCOc1ncccc1C(=O)N1CCN(C(=O)c2ccccc2)CC1	12%	-2%	8%	1	-2%	63%
CCOc1cc2[nH]c(=O)n(CCC(=O)N3CCN(c4ccccc4)CC3)c(=O)c2cc1OCC	-28%	3%	-25%	.	4%	8%
COc1cccc(C(=O)Nc2ccc3nc(SCC(=O)N4CCc5ccccc54)sc3c2)c1	4.6µM*	-19%	3.3µM*	.	2%	-6%
Cc1ccc(-c2nn(-c3ccccc3)cc2C2SCC(=O)N2Cc2ccccc2)o1 (stereo not drawn)	8.2µM*	?	13µM*	-69*	8%	4%
SMILES	DT40 TDP1 no CPT	TGFb inhibitor	TDP1 cell CPT	IL1B secr inh	TDP1 block	HepG2 viability
CCOc1ccc(N(CC(=O)NCCSCc2ccccc2)S(C)(=O)=O)cc1	5.8µM*	3%	1.8µM*	12	.	-11%
Cc1ccc(C(=O)NCc2nc3ccccc3[nH]2)o1	16%	-5%	-1%	15	1%	-1%
CCCCNc1c(-c2ccc(OC)c(SC3CCCCC3)c2)nc2ccc(Cl)cn12	23µM*	?	21µM*	-27	-1%	-28%
CCOc1ccccc1N1CCN(CC(=O)Nc2ccccc2C(=O)NC2CC2)CC1	16µM*	-7%	21µM*	12	0%[56.1 µM]	3%
C#Cc1cccc(Nc2nc(NCCOC)nc3ccsc23)c1	21µM*	-21%	16µM*	-8	.	-28%
COc1ccc(CCNC(=O)c2cc3cc(F)ccc3nc2C)cc1OC	9.2µM*	-12%	21µM*	44	.	9%
CC(=O)Nc1ccc(NC(=O)CSc2nc3ccccc3nc2N2CCC(C)CC2)cc1	?	-3%	5%	18	3%	-20%
CCCSCCCNC(=O)c1ccc2c(c1)nc1n2CCCCC1	?	-23%	?	.	3%	-1%
NS(=O)(=O)c1ccc(NC(=O)CN2CCN(c3ccc(F)cc3)CC2)cc1	-22%	-4%	-16%	.	-1%	-6%
COc1ccc(/C=C/C(=O)c2cc(Br)ccc2O)cc1OC	-29%	-6%	-26%	-17	8%	-31%
Brc1ccc2nc(-c3ccco3)c(CC3CCCCC3)n2c1	?	11µM*	?	-5	.	-31%
Cc1ccc(C(=O)OCC(=O)Nc2ccc(C)c(S(=O)(=O)N3CCCCC3)c2)o1	?	3%	-29%	-10	.	-12%
Cc1ccc(CN2CC(C(=O)NC3CCCC(C)C3C)CC2=O)cc1 (stereo not drawn)	?	-26%	18µM*	-17	1%	-43%
Cn1c(=O)c2c(nc(N/N=C/c3ccc(OC(=O)c4ccco4)cc3)n2Cc2ccccc2Cl)n(C)c1=O	8.2µM*	5%	6.5µM*	38	3%	2%
Cc1ccc2c(c1)C(=O)C(=O)N2Cc1ccccc1	1µM*	-5%	1.2µM*	47	6%	-13%
Cc1nc(-c2ccccc2)sc1-c1ccc(SCC(=O)NCc2ccc(F)cc2)nn1	-4%	16%	-10%	.	8%	10%
CC(C)n1nnnc1SCC(=O)c1ccc2c(c1)OCCO2	?	-1%	?	-8	4%	1%
Cc1ccc(-c2nc(CS(=O)CC(=O)N3CCN(c4cccc(Cl)c4)CC3)c(C)o2)cc1 (stereo not drawn)	?	?	16µM*	.	9%	-13%
O=C(Nc1ccc(C(F)(F)F)cc1)c1cc(S(=O)(=O)NCC2COc3ccccc3O2)ccc1F (stereo not drawn)	?	-1%	?	.	8%	18µM*

Screening data from PubChem BioAssay.
